Assay outcomes from PubChem.
SARS PLpro yeast – SARS-CoV PLP inhibition in yeast | 0.19% of 330,000 active | S. cerevisiae expressing SARS-CoV PLpro, growth rescue | Potency, µM (series often up to 32.9 µM), for the others: at the highest dose activity, positive = growth rescue, most hits filed as activators | AID 485353; calls by dose curve; also: 0% is about no effect; nearly all actives have a fitted effect of over 55% in size
AmpC detergent – blocks E. coli AmpC beta-lactamase in detergent assay; AID 485294; 0.041% of 370,000 active; AmpC hydrolysis of nitrocefin, absorbance 480 nm, 0.01% Triton; Potency, µM (top dose mostly 114 µM), for inactives: at the highest dose activity change, negative = inhibition, hits mostly inhibitors;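 also: 0% = no-compound wells and -100% = no-enzyme wells; nearly all actives have a fitted effect of over 25% in size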
Target sequence (P00811 whole entry, looked up): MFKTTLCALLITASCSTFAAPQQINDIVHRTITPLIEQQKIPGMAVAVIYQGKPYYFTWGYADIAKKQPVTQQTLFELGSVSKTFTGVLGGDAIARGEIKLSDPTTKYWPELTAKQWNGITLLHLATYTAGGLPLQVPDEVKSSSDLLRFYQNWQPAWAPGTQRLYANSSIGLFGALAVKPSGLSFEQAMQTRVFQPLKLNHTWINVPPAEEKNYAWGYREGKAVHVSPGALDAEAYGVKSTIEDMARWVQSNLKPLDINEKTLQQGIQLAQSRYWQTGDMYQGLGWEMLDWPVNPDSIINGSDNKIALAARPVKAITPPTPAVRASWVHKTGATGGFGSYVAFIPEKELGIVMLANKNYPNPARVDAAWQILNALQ
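20 mM phosphate pH 7.0 + 0.01% (detergent screen) or 0.0001% Triton X-100; 5.3 nM AmpC reagent; cpd preinc 15 min RT; nitrocefin (800 uM stock) to start; A480 q20 s × 4 min; Activity was normalised to no-enzyme and no-compound control wells.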
Sm TGR inh – inhibitors of Schistosoma mansoni thioredoxin glutathione reductase; purified TGR, DTNB reduction, TNB absorbance 405 nm; 3% of 360,000 active; AID 485364; Potency, µM (top dose mostly 114 µM), without a hit: at the top dose activity change, negative = inhibition, most hits filed as inhibitors; Q962Y6; also: % is scaled to controls: 0 for no effect and ±100 for the full control effect; nearly all actives have a fitted effect of over 60% in size
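Kinetic colorimetric format: TGR-catalysed, NADPH-driven DTNB reduction monitored via TNB absorbance. Enzyme dispensed at 20 nM; compound exposure 15 min at room temperature before reaction start.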
Pf growth 96h – inhibits malaria parasite growth, 96 h | P. falciparum luciferase reporter growth, 96 h | Potency, µM (top dose mostly 28.7 µM), without a hit: at the top dose activity change, negative = inhibition, usual class: inhibitors | 6.9% of 320,000 active | AID 504834; also: % is scaled to controls: 0 for no effect and ±100 for the full control effect
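Two-generation exposure (96 h) targets delayed-death phenotype. Reporter parasites carrying integrated firefly luciferase, in red cells at 2% hematocrit and 0.05% parasitemia final, kept at 37 C, 5% CO2; luminescence loss indicates inhibition.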
Pf growth 48h – inhibits P. falciparum growth in the first generation, 48 h; Potency, µM (top dose mostly 28.7 µM), for the others: at the highest dose activity change, negative = inhibition, usual class: inhibitors; P. falciparum luciferase growth in erythrocytes, 48 h; 5.9% of 310,000 active; also: % is scaled to controls: 0 for no effect and ±100 for the full control effect
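Luciferase-expressing parasites in RBCs, 2% Hct / 0.1% parasitemia final; RPMI 1640 + 0.5% Albumax; 37 C, 5% CO2, one generation; luminescence read-out, lower signal = inhibition.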
AmpC no deterg – blocks E. coli AmpC beta-lactamase in detergent-free assay; P00811; AID 485341; 0.52% of 330,000 active; Potency, µM (top dose mostly 57.1 µM), without a hit: at the top dose activity change, negative = inhibition, most hits filed as inhibitors; AmpC nitrocefin hydrolysis, absorbance 480 nm, 0.0001% Triton;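 also: plate controls were no compound for no effect and no enzyme for full effect; nearly all actives have a fitted effect of over 20% in size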
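AmpC (5.3 nM in the dispensed reagent) in 20 mM phosphate pH 7.0 with 0.01% (detergent screen) or 0.0001% Triton X-100 was preincubated with compounds for 15 min at room temperature. Nitrocefin was then added from an 800 uM solution, and hydrolysis was followed at 480 nm.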
Active calls of the source: *; i = inactive; u = inconclusive; x = not tested or not shown; [ ] = dose if it differs, or a comment. Rows were chosen to be rich in hits. Some 12% of all compounds tested hit in one or more screens of this group. Unless noted, calls follow the shape of the dose curve; as a rule, active = well fitted curve in the direction sought with a large enough effect; inconclusive = small, poorly fitted or top-dose-only effect, or another doubt; inactive = no such curve, though single readings can be large; an effect the other way counts as inactive or inconclusive. Potency is read from the fitted curve at half-maximal effect.

SMILES | SARS PLpro yeast | AmpC detergent | Sm TGR inh | Pf growth 96h | Pf growth 48h | AmpC no deterg
CCCOc1ccc(NC(=O)C(=O)NCCCn2ccnc2)cc1 | -2.9% | -13.5% | -7.9% | -11.5% | 9.0% | -5.3%
COc1ccc(NC(=O)Nc2c[nH]c(=O)[nH]c2=O)c(OC)c1 | x | 2.3% | 6.0% | x | x | x
O=C(c1cccc(Br)c1)N1CCCc2ccccc21 | x | -12.9% | -6.5% | u | 20.2% | -13.8%
CN1C(=O)/C(=C2\SC(N3CCCCCC3)=NC2=O)c2ccccc21 | -11.1% | 6.5% | 1.4% | 4.15µM* | x | -0.7%
CCC(C)NC(=O)c1sc2nc(C)c(C(=O)Nc3ccc(C)cc3C)c(-c3ccc(Br)cc3)c2c1N (stereo unspecified) | x | 7.8% | 2.8% | x | x | x
COc1ccc(C(=O)n2nc(-c3ccco3)nc2N)cc1 | -10.5% | 4.9% | 31.6µM* | 27.9% | -22.6% | -16.4%
COc1cc(NC(=O)CCc2nnc3ccc(N4CCC(C)CC4)nn23)cc(OC)c1 | 14.8% | 1.6% | 3.2% | 1.85µM* | -16.2% | 136.4%
Cc1nn(CCC(=O)Nc2ccc(Cl)cc2)c(C)c1S(=O)(=O)N1CCCCC1 | x | -4.7% | -4.6% | x | x | x
O=S(=O)(NCC(c1ccco1)N1CCc2ccccc2C1)c1ccc(Br)cc1 (stereo unspecified) | -14.3% | 9.4% | 1.2% | u | u | 19.1%
COC(=O)c1c(C)oc2ccc(N(C(=O)c3ccncc3)S(=O)(=O)c3ccc(C)cc3)cc12 | -11.7% | u | 26.8% | x | 7.2% | 86.3%
O=C(OCCN1C(=O)c2cccc3c(N4CCOCC4)ccc(c23)C1=O)c1ccc(Cl)cc1 | u | u | 3.5% | 11.7µM* | u | -9.3%
Cn1c(=O)c(C(=S)NC(=O)C2CC2)c(N)n(Cc2ccccc2)c1=O | 1.0% | -1.3% | 6.3% | 30.6% | 9.28µM* | -19.9%
COc1ccc2oc(C(=O)OCC(=O)N3CCN(S(=O)(=O)c4ccccc4)CC3)c(C)c2c1 | 1.1% | u | 0.3% | -5.5% | u | -11.0%
COC(=O)[C@@]12CCCN1[C@H](c1ccc(-c3ccc(F)cc3)cc1)[C@H]1C(=O)N(C)C(=O)[C@H]12 | -4.4% | 5.1% | -33.1% | u | 1.17µM* | 2.5%
CCCn1c(SCC(=O)NC(C)(C)C)nnc1-c1ccco1 | 0.6% | -4.1% | -16.9% | 19.9% | 26.7% | 1.4%
O=[N+]([O-])c1cc(/C=N\Nc2nc(-c3ccccc3)cs2)ccc1O | 1.5% | 6.2% | -34.3% | 30.6% | 11.7µM* | 25.1µM*
COc1cccc(C2CC(c3cccs3)=NN2C(=O)CSC2=NN3CCCC(=O)N=C3S2)c1OC (stereo unspecified) | -0.2% | -16.9% | -12.0% | 0.465µM* | 7.38µM* | 196.4%
COC(=O)c1c(NC(=O)CN2CCC3(O)CCCCC3C2c2ccc(F)cc2)sc(C)c1C (stereo unspecified) | -17.0% | -8.1% | -11.6% | u | 8.28µM* | -12.1%
O=C(/C=C/c1ccco1)NC(=S)Nc1ccc(Cl)cn1 | 13.9% | 0.9% | 35.5µM* | x | 9.9% | -40.6%
COc1cc(-c2csc(NC3CCCCC3)n2)cc(OC)c1OC | -2.2% | -10.7% | -11.8% | u | 11.7µM* | 17.3%
COc1ccc(-c2sc3cc(OC)c(OC)cc3c2C#CC2(O)CCCCC2)cc1 | -5.9% | 4.1% | 8.91µM* | u | u | 45.2%
COC(=O)c1cc(-c2ccc(Br)cc2)c2c(=O)n(C)c(=O)n(C)c2n1 | -0.4% | 0.6% | 5.2% | 5.86µM* | -10.6% | -17.5%
O=Nc1ccc(O)c2ncccc12 | 0.0% | -2.5% | -32.7% | 3.29µM* | 1.47µM* | -3.0%
CCOC(=O)c1c(C)nc2ccccn12 | -10.4% | -10.7% | 6.4% | x | 26.0% | -8.6%
N#Cc1nc(Cc2cccc3ccccc23)oc1NCC1CCCO1 (stereo unspecified) | 2.8% | -6.7% | -3.2% | 7.38µM* | x | 27.8%
SMILES | SARS PLpro yeast | AmpC detergent | Sm TGR inh | Pf growth 96h | Pf growth 48h | AmpC no deterg
O=C(NC1CCCC1)c1c(O)nc2sccn2c1=O | -11.2% | u | 5.4% | u | -27.7% | -23.7%
COc1ccc(/C=N\N=C2/SC(CC(=O)O)C(=O)N2c2ccc(O)cc2)cc1 (stereo unspecified) | 5.7% | 2.8% | 0.0% | -0.9% | 1.9% | -15.0%
CCCCCn1c(=O)[nH]c2cc(C(=O)NCCN3CCCCC3C)ccc2c1=O (stereo unspecified) | 4.8% | 4.6% | 0.7% | u | 11.7µM* | -12.0%
CC(C)(C)c1ccc(CSc2nnc(-c3ccccn3)n2Cc2ccco2)cc1 | -23.7% | -6.0% | -27.5% | x | 7.38µM* | 22.0%
Cc1ccc(NC(=O)CN2C(=O)CNC2=O)cc1 | 4.2% | u | 76.4% | 11.9% | 2.9% | 8.7%
COc1ccc(Cl)cc1NC(=O)CN(C)C(=O)c1cc2c(s1)CCCC2 | -0.8% | -7.9% | 1.2% | 5.22µM* | 9.28µM* | 9.9%
CCOC(=O)C1(Cc2ccccc2)CCCN(Cc2ccc(OCC)c(CO)c2)C1 (stereo unspecified) | 0.5% | 2.4% | 0.0% | 2.1% | u | 95.2%
CC(OC(=O)c1ccc(NS(=O)(=O)c2ccc3[nH]c(=O)[nH]c3c2)cc1)C(=O)Nc1ccc(Cl)cc1 (stereo unspecified) | -0.1% | -12.9% | -5.0% | 0.586µM* | 0.828µM* | -41.9%
Cn1c(=O)c2c(nc(NCCc3ccccc3)n2CC(=O)NCCc2ccccc2)n(C)c1=O | -5.4% | u | 1.7% | 13.1µM* | -10.2% | -42.1%
CCc1ccccc1NC(=O)Cn1c(=O)ccc2cc(S(=O)(=O)N3CCC(C)CC3)ccc21 | x | 8.7% | 2.1% | x | x | x
OC(CCN1CCCCC1)(c1ccccc1)C1CCCCC1 (stereo unspecified) | 0.7% | u | -0.1% | x | x | -25.9%
COc1ccc(/C=C2/CCCC(C(=O)C(F)(F)F)=C2O)cc1OC | -1.7% | -3.7% | u | 47.3% | 18.1% | 23.3%
CCCCNC(=S)N(C)/N=C/c1c(F)c(F)c(F)c(F)c1F | -15.4% | -6.1% | -1.6% | -4.2% | -3.7% | 17.4%
COc1ccc(N2CCN(C(=O)CSc3ncnc4c3cnn4-c3ccccc3C)CC2)cc1 | 3.7% | -4.1% | -12.7% | 6.57µM* | 11.5% | -6.1%
Cc1cccc(CCNC(=O)COc2cc(=O)n(C)c3ccccc23)c1 | -1.3% | u | -2.7% | 10.4µM* | -11.4% | 29.6%
O=C(O)c1ccc(S(=O)(=O)NCc2ccc3c(c2)OCO3)cc1 | 1.3% | -11.4% | 9.8% | 29.1% | 6.4% | -12.5%
O=C(NCc1ccccn1)c1cn(CCc2ccccc2)nn1 | 4.8% | -5.6% | 2.4% | -2.2% | 0.0% | 0.2%
Cc1ccc(NC2c3ncccc3C(=O)N2C2CCCCC2)cc1 (stereo unspecified) | -12.3% | -4.1% | -7.3% | u | -28.0% | 56.5%
